Test results taken from PubChem BioAssay AID1345083 (National Center for Advancing Translational Sciences (NCATS), 2018).
The campaign covered roughly 94,000 compounds. About 6,200 (6.6%) were called active. A call without a number means that no potency is given here. Not shown: some 31% with an inconclusive outcome. Calls come from the whole dose curve; as a rule, active = well fitted inhibition curve with a large enough effect; inconclusive = small, poorly fitted or top-dose-only effect; inactive = flat fitted curve, though single readings scatter. The sample as a whole holds a higher share of actives than the screen did.

Assay: Cytotoxic Profiling in HEK 293 Cell Line of Diverse Libraries Using Quantitative High-Throughput Screening; note: nearly all actives have a fitted effect of over 60% in size
Conditions: HEK 293 viability, ATP luminescence (CellTiter-Glo), 48-72 h; series mostly up to 115 µM
Outline: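 HEK 293 cells seeded at 250 cells/well were exposed to compound for 48 or 72 hr at 37 degree Celsius. Viability taken as ATP content by CellTiter-Glo luminescence.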
Potency is the fitted concentration of half-maximal effect.

Row | SMILES | Potency
1 | CCn1nccc1C(=O)N1CCC2(CC1)CC(N(Cc1ccc(F)cc1)C1CC1)CCO2 (configuration not stated) | 39.8 µM (active)
2 | Cc1noc(C)c1[S+](=O)([O-])N1CCCC(c2nnc3n2C(C(=O)O)CC3)C1 (configuration not stated) | inactive
3 | Cc1cc(C)n(CC(=O)N2CCC3(CC2)NCCc2c3[nH]c3ccccc23)n1 | inactive
4 | Cc1ccc(-c2ccc3nnc(CNC(=O)c4ccncc4)n3n2)cc1C | inactive
5 | Cc1nc(-c2cn(C3CCCN(C(=O)c4cc(F)ccc4F)C3)nn2)no1 (configuration not stated) | inactive
6 | CN1CCCCCCN(C(=O)Nc2ccccc2)CCC1=O | inactive
7 | CC(=O)Nc1cccc(OCC2CN(Cc3cccc(C(F)(F)F)c3)C(=O)c3c(ccnc3-c3ccc(OCC(=O)O)cc3)O2)c1 (configuration not stated) | inactive
8 | COCCOc1cc(=O)n2c(c1C(=O)NCc1ccccc1)CCOCC2 | inactive
9 | COC(=O)[C@@H]1C[C@@H](NC(=O)c2ccc(-c3nnn(C)n3)cc2)CN1C | inactive
10 | CCOc1cc(C)c(CN2C[C@@H](CN(C)C)C[C@H](CO)C2)cc1C(C)C | 35.5 µM (active)
11 | O=C(Nc1ccc([C@H]2OCC(=O)N(C3CCOCC3)[C@@H]2CO)cc1)c1ccc(F)c(Cl)c1 | inactive
12 | CN(C)C1(CC2CC2)CCN(C(=O)c2ccsc2)CC1 | inactive
13 | CC(=O)N1Cc2ccccc2CC2(CCCN(Cc3ccncc3)C2)C1 (configuration not stated) | inactive
14 | COCCCn1c(=O)c(C(=O)N2CCN(C(=O)c3ccccc3)CC2)nc2cccnc21 | inactive
15 | CO[C@H]1C(=O)N(C2CCN(S(=O)(=O)c3c(C)nn(C)c3C)CC2)[C@H]1c1ccncc1 | inactive
16 | COc1ccc(C(=O)N2CCC([C@@H]3CNC[C@H]3CO)CC2)cc1OC | inactive
17 | CN(C)C(=O)N1CCCC(C(=O)N2CCC(N3Cc4cccn4C3=O)CC2)C1 (configuration not stated) | inactive
18 | O=C(CCc1cc(Cl)no1)NCCc1noc(C2CC2)n1 | inactive
19 | Cn1c(CNC(=O)Cn2nc3c(cc2=O)CCCC3)nc2ccccc21 | inactive
20 | CN1c2cc(C(=O)Nc3ccc(Cl)cc3)ccc2C(=O)N2CCCCCC21 (configuration not stated) | 35.5 µM (active)
21 | O=C(NCc1cccnc1)C1CCCN(c2cnn(Cc3ccccc3)c(=O)c2)C1 (configuration not stated) | inactive

Row | SMILES | Potency
22 | CC(C)CC(=O)N1CCCN(c2nnc3ccccn23)CC1 | inactive
23 | COc1ccccc1N1CCN([C@@H]2[C@H](O)[C@H](CO)O[C@@H]2CNC(=O)c2ccc(F)c(Cl)c2)CC1 | inactive
24 | O=C(Nc1cnc(-c2cccc(Cl)c2)nc1)c1ccc(F)cc1 | 44.7 µM (active)
25 | CCCNC(=O)C(NC(=O)c1cccc(C)c1)C1CCN(C(=O)CCc2ccccc2)CC1 (configuration not stated) | inactive
26 | CC(=O)N1CCc2[nH]cnc2C12CCN(C(=O)c1ccc(C)c(C)c1)CC2 | inactive
27 | CCC(C)NC(=O)C1(c2ccc(NS(C)(=O)=O)cc2)CCCCC1 (configuration not stated) | inactive
28 | CNC(=O)[C@@H](Cc1ccccc1)N1CCC[C@H]1C(=O)N1CCC1 | inactive
29 | CC(C)CN1C(=O)COC[C@@H]1[C@H](O)c1ccc(NC(=O)Cc2ccccc2)cc1 | inactive
30 | CS(=O)(=O)c1ccc(N2CCN(C(=O)[C@H]3CC[C@@H](N)C3)CC2)c(F)c1 | inactive
31 | CCCc1noc(-c2ccn3c(CNC(=O)c4ccc(N(C)C)cc4)nnc3c2)n1 | inactive
32 | Cc1noc(-c2ccccc2OC2CCN(C(=O)c3cnccc3C)C2)n1 (configuration not stated) | inactive
33 | CC1(C)[C@H](Cc2cc(-c3ccccc3)on2)C[C@@H]1NCC1CC1 | 100 µM (active)
34 | COc1ccc2c(c1)CCc1c-2n[nH]c1C(=O)N1CCC(c2noc(COc3ccc(C)cc3)n2)CC1 | 22.4 µM (active)
35 | CC(=O)Nc1ccc2c(c1)nc1n2[C@@H](CNCc2ccncc2F)COC1 | inactive
36 | CN(Cc1ccccc1)C(=O)C[C@@H]1O[C@H](CNS(=O)(=O)c2ccc(Cl)cc2)[C@@H](O)[C@H]1O | inactive
37 | CC(C)c1nc(CCNC(=O)[C@H]2CNC[C@@H](C(=O)N3CCCC3)C2)cs1 | inactive
38 | COc1ccc(CNC(=O)C2CCCCN2Cc2ccc(-c3ccccc3OC)cc2)cc1 (configuration not stated) | 31.6 µM (active)
39 | Cc1ccc(C(=O)NC2CCN(c3cc(-c4cccs4)[nH]n3)C2)cc1 (configuration not stated) | inactive
40 | COCC(=O)N[C@@H]1CN(Cc2ccccc2OC(C)C)C[C@H]1CO | inactive
41 | Cn1ncc2c(C(=O)NC3CCCCC3)cc(-c3cccnc3)nc21 | inactive
42 | O=C(C1CCN([S+](=O)([O-])c2cccc(C(F)(F)F)c2)CC1)N1CCC(N2CCCC2=O)CC1 | inactive

Row | SMILES | Potency
43 | OC1(CN2CCC(CCn3cccn3)CC2)CNCCOC1 (configuration not stated) | inactive
44 | COC(=O)[C@H](Cc1ccc(OC)cc1)NC(=O)[C@H]1CN(C(=O)c2cccnc2)CCN1C(=O)NC1CCCCC1 | inactive
45 | COc1cncc(-c2cccc(COc3ccc4c(cnn4CC[S+](C)(=O)[O-])c3)c2)c1 | 56.2 µM (active)
46 | COc1ccc(CN2CCN(c3nc4ccccc4o3)CC2CCO)cc1C (configuration not stated) | 35.5 µM (active)
47 | O=[S+]([O-])(c1cccs1)N1CCN(c2nccc(Nc3ccccc3F)n2)CC1 | 35.5 µM (active)
48 | COc1cccc(-c2ccc(CN3CCCC3C(=O)NCc3ccccc3Cl)cc2)c1 (configuration not stated) | 31.6 µM (active)
49 | CN(C)C[C@H]1O[C@@H]2C[C@@H](CC(=O)N3CCC(F)(F)C3)O[C@@H]2[C@@H]1O | inactive
50 | O=C(Cn1c(=O)oc2ccccc21)NC1CCc2nn(CC3CC3)c(=O)n2CC1 (configuration not stated) | inactive
51 | COc1ccc(NC(=O)O[C@@H]2CO[C@H]3[C@@H]2OC[C@@H]3NC(=O)NC2CCCCC2)cc1 | inactive
52 | O=C1CCCCCN1C1CCN(Cc2ccc(C(F)(F)F)cc2)CC1 | 31.6 µM (active)
53 | Cc1ccc(CN2CCN(c3nc4ccccc4o3)CC2CCO)cc1 (configuration not stated) | 44.7 µM (active)
54 | COc1ccccc1N1CCN(C(=O)Cn2c(N3CCc4ccccc4C3)nc(C)cc2=O)CC1 | 35.5 µM (active)
55 | CC1(C(=O)N2CCN(Cc3ccccc3)CC2)CCOCC1 | inactive
56 | CN1CCC(C(=O)N2CC(F)(F)C[C@H]2c2nc(C3CC3)no2)CC1 | inactive
57 | CCNC(=O)N1CCC(n2c(C)cnc2C2CCC2)CC1 | inactive
58 | CCN1C(=O)COC[C@@H]1C(O)c1ccc(NC(=O)Cc2ccc(OC)cc2)cc1 (some centres not stated) | inactive
59 | COC(=O)N1CCCC(C(=O)N2CCC3(CC2)CC(=O)Nc2ccccc2O3)C1 (configuration not stated) | inactive
60 | O=C(C1CCOCC1)N1CCOC[C@H](Oc2ccccc2)C1 | inactive
61 | COC(=O)C[C@H]1CN(C(=O)OC(C)(C)C)CCN1 | inactive
62 | O=C(NC1CCCN(c2ccc3nnc(C4CC4)n3n2)C1)c1ccccn1 (configuration not stated) | inactive
